The values below come from PubChem BioAssay (Tox21).

Assay [1] concerns the target Aryl hydrocarbon receptor (Homo sapiens) (UniProt P35869). Nature of the assay: qHTS assay to identify small molecule that activate the aryl hydrocarbon receptor (AhR) signaling pathway (AID 743085). Further: nearly all actives have a fitted effect of over 15% in size. Further: potency means the concentration at half of the fitted maximal effect.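 On activation: HG2L7.5c1 human HepG2 liver cells with stably integrated DRE-driven firefly reporter; series mostly up to about 70 µM.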 The method, boiled down: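 AhR agonist activity is inferred from enhanced light output of a DRE-controlled firefly luciferase reporter in HepG2 cells, measured with ONE-Glo following 24 h treatment at 37C.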
(In general: qHTS replaces the single test concentration by a dilution series.)

The nature of assay [2]: qHTS assay to identify small molecule that activate the aryl hydrocarbon receptor (AhR) signaling pathway - cell viability counter screen (AID 743086).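 Further: HepG2 liver cells carrying the AhR DRE luciferase reporter; series mostly up to about 70 µM; nearly all actives have a fitted effect of over 45% in size.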 The method, boiled down: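 HepG2-AhR-luc (HG2L7.5c1) cells, 4000/well, were preincubated 5 h at 37C, exposed to compound in qHTS format for 24 hr at 37C, then given CellTiter-Fluor for 30 min; viability was read as fluorescence in the reporter wells.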

For assay [3], the target named is Peroxisome proliferator-activated receptor gamma (Homo sapiens) (UniProt P37231). The assay can be described thus: qHTS assay to identify small molecule agonists of the peroxisome proliferator-activated receptor gamma (PPARg) signaling pathway (AID 743094; active means well fitted activation curve with a large enough effect in the signal ratio in the repeat runs, not every such curve was filed as active; the % refers to the signal ratio). The method, boiled down: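 Fluorescence-based beta-lactamase readout in HEK293H PPARg UAS-bla cells after 17 h compound exposure (37C) and 1 h B/G FRET substrate incubation at room temperature.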
Sequence of Peroxisome proliferator-activated receptor gamma (Homo sapiens) (P37231 whole entry, looked up): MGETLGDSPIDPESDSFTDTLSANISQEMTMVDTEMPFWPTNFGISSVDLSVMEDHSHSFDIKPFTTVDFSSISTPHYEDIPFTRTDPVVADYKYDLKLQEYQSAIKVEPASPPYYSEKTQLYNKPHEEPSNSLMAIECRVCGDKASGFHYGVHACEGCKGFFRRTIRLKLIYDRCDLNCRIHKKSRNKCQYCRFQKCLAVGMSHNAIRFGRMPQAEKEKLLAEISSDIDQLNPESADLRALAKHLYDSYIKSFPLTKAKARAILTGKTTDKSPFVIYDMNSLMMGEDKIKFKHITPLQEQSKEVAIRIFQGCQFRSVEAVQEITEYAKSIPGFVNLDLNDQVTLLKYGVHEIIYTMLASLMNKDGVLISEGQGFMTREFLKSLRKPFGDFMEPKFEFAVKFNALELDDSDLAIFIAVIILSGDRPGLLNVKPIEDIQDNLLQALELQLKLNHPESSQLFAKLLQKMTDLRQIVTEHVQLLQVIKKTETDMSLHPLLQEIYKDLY

Assay [4] has the same target. The assay can be described thus: qHTS assay to identify small molecule antagonists of the peroxisome proliferator-activated receptor gamma (PPARg) signaling pathway (AID 743191; calls by dose curve; further: series mostly up to about 63 µM; nearly all actives have a fitted effect of over 30% in size). The method, boiled down: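 GeneBLAzer PPARg UAS-bla HEK293H cells carrying a UAS-driven beta-lactamase reporter were plated at 3000 cells/well, preincubated 5 h at 37C, then given compound for 17 h at 37C; LiveBLAzer B/G FRET substrate was read after 1 h at room temperature.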

Assay [5] can be described thus: qHTS assay to identify small molecule antagonists of the peroxisome proliferator-activated receptor gamma (PPARg) signaling pathway - cell viability counter screen (AID 743194). Further: nearly all actives have a fitted effect of over 55% in size. Put shortly: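 PPARg-UAS-bla HEK293H cells were plated, rested 5 h at 37 C, then treated with compounds plus rosiglitazone (50 nM final) for 17 h at 37 C; viability was then read by CellTiter-Glo luminescence after 30 min at room temperature.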

Assay [6] can be described thus: qHTS assay for small molecule agonists of the antioxidant response element (ARE) signaling pathway - cell viability counter screen (AID 743203; calls by dose curve; further: nearly all actives have a fitted effect of over 55% in size). Put shortly: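 Parallel cytotoxicity read-out for the ARE-bla screen: HepG2 reporter cells, 16 hrs with compounds, then CellTiter-Glo luminescence.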
Assay [7] in a line: qHTS assay for small molecule activators of the heat shock response signaling pathway - cell viability counter screen (AID 743209). Further: nearly all actives have a fitted effect of over 50% in size. The method, boiled down: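 To flag cytotoxic compounds, HSE-bla HeLa cells plated at 1500 cells/well were dosed for 5 h at 37 C, followed by the reporter FRET read and then CellTiter-Glo, with luminescence recorded 30 min after reagent addition.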

The nature of assay [8]: qHTS assay for small molecule activators of the heat shock response signaling pathway (AID 743210; active means well fitted activation curve with a large enough effect in the signal ratio in the repeat runs, with a control signal flat, not every such curve was filed as active; the % refers to the signal ratio;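 further: HeLa cells with beta-lactamase reporter driven by heat shock elements; series mostly up to about 63 µM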). Put shortly: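 Activation of heat shock element-controlled beta-lactamase expression is measured in HeLa cells by LiveBLAzer FRET fluorescence, with compound exposure lasting 5 h at 37 C and substrate loading 2.5 h at room temperature.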
The nature of assay [9]: qHTS assay to identify small molecule agonists of the peroxisome proliferator-activated receptor delta (PPARd) signaling pathway - cell viability counter screen (AID 743211). Further: nearly all actives have a fitted effect of over 55% in size. Put shortly: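 qHTS cell viability: PPARd-bla HEK293H; 17 h cpd, 37C; CellTiter-Glo, luminescence at 30 min RT.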
Assay [10] in a line: qHTS assay for small molecule agonists of the antioxidant response element (ARE) signaling pathway (AID 743202; active means well fitted activation curve with a large enough effect in the signal ratio in the repeat runs, not every such curve was filed as active; the % refers to the signal ratio; further: potency means the concentration at half of the fitted maximal effect). Put shortly:
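Steps: seed ARE-bla HepG2 cells (2,000/well); incubate 5 h at 37 C; add compounds by pin tool; incubate 16 h at 37 C; add FRET substrate; read fluorescence after 2 h at RT.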

SMILES strings stand for the structures. Results filed as inconclusive are left out. A number with no mark means an inactive call. Calls of active or inactive are those of the source. Unless noted, the call rests on the fitted dose curve; in most records, active means well fitted curve in the direction sought with a large enough effect in the repeat runs; inconclusive means weak or mixed curves; inactive means no such curve, though single readings can be large; an effect the other way counts as inactive or inconclusive.
On the % scale 0 is the no-effect control and ±100 the full control effect.

Sequence of Aryl hydrocarbon receptor (Homo sapiens) (P35869 whole entry, looked up): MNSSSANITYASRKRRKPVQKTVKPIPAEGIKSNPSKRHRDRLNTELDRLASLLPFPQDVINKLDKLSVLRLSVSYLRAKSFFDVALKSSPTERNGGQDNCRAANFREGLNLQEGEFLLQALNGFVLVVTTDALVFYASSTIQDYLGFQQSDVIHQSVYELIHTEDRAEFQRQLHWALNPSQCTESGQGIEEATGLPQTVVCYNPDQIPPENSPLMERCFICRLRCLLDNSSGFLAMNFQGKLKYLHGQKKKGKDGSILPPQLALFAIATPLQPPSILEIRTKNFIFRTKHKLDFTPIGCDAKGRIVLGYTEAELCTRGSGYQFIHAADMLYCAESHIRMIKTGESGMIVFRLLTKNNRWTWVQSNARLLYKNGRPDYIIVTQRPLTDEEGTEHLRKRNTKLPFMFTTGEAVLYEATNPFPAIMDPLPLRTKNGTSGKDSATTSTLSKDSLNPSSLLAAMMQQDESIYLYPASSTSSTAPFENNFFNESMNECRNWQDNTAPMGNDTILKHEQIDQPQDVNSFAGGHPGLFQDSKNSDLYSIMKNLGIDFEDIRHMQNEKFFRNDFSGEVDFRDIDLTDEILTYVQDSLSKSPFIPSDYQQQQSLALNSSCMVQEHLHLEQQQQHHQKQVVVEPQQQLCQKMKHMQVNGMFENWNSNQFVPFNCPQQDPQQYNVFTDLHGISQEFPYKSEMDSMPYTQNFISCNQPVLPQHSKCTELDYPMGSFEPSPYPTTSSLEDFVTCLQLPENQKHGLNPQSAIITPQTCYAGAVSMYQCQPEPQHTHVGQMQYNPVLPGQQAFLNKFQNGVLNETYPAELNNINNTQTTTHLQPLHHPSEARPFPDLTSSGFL

On to `O=P(c1ccccc1)(c1ccccc1)c1ccccc1`, for which the Potency result in [1], in [2], in assay [3], in [4], in [5] and in assay [6] was “inactive” throughout. For the same molecule, in [9], the Potency entry is “inactive”. The outcome in assay [7] and in assay [8] was inactive.
`CCCCOC(=O)CC#N`: the Potency result in assay [1], in assay [2], in assay [3], in assay [4], in [5] and in [6] was “inactive” each time. Further, the Potency result in assay [9] was “inactive”. Further, in assay [7], the call was inactive.
With `CC(CN=Cc1ccccc1O)N=Cc1ccccc1O` (stereo not given), the Potency in [1] was 27.3 µM (active). Further, the Potency entry in assay [2], in [3], in assay [4], in [5], in assay [6] and in [9] was “inactive” in each case. In addition, the molecule was called inactive in assay [7] and in assay [8].
As for `NC(=O)c1ccccc1C(N)=O`, the results for the Potency in [1] and in [10] were 54.7 µM (active) and 24.4 µM (active), respectively. For the same molecule, the Potency entry in [2], in assay [3], in assay [5], in [6] and in [9] was “inactive” each time. Also, the call in [7] and in assay [8] was inactive.
Turning to `CCOC(=O)CC(O)(CC(=O)OCC)C(=O)OCC`, the Potency entry in assay [1], in assay [2], in assay [3], in assay [4], in [5] and in [6] was “inactive” throughout. The Potency result in assay [9] is “inactive”. Besides, in assay [8], the outcome was inactive.
With `COC=O`, the activation is -0.706% [at 8.47 µM] in assay [1] and 1.2% [at 7.08 µM] in assay [3]. Further, the values for the viability change, negative = cytotoxic in assay [2] and in [6] were 14.9% [at 8.47 µM] and -4.87% [at 8.36 µM], respectively. In [4], the ratio activity, negative = inhibition is 0.629% [at 5.95 µM]. Also, the figures for the activity change, negative = cytotoxicity in [5], in assay [7] and in [9] were -0.602% [at 5.95 µM], -11.9% [at 5.95 µM] and -28.1% [at 5.95 µM], respectively.
As for `O=C(c1ccc(Cl)cc1)c1ccc(Cl)cc1`, the Potency result in assay [1], in [2], in assay [3], in assay [4], in assay [5] and in [6] was “inactive” throughout. Further, in assay [9], the Potency entry is “inactive”. For the same molecule, the molecule was classed as inactive in [7].
Turning to `CC(=O)Nc1cccc(N)c1`, the Potency in assay [1] was 62 µM (active). Moreover, the Potency entry in assay [2], in assay [3], in [4], in assay [5] and in [9] was “inactive” throughout. In addition, the outcome in assay [7] and in assay [8] was inactive.
As for `CCCCCCOC(=O)c1ccccc1`, the Potency result in assay [1], in assay [2], in assay [3], in [4], in assay [5] and in assay [6] was “inactive” in each case. Besides, the Potency result in assay [9] is “inactive”. In addition, the call in [7] and in assay [8] was inactive.
Regarding `COc1ccc(CN(CCN(C)C)c2ncccn2)cc1`, the Potency entry in assay [1], in assay [2], in [3], in assay [4], in assay [5] and in [6] was “inactive” throughout. In assay [9], the Potency result is “inactive”. Also, the outcome in [7] and in assay [8] was inactive.
For `COc1ccc(C(=O)c2ccc(C)cc2)c(O)c1`, the Potency in [1] was 9.44 µM (active). The Potency entry in assay [2], in assay [3], in assay [4], in assay [5], in assay [6] and in assay [9] was “inactive” each time. In assay [8], the call was inactive.
On to `COc1ccc(/C=C/S(=O)(=O)NC(=O)c2ccc(C)cc2Cl)cc1`, for which the Potency entry in assay [1], in [2], in [3], in [5], in [10] and in assay [6] was “inactive” each time. The Potency entry in assay [9] was “inactive”. Also, the outcome in [7] and in assay [8] was inactive.
Turning to `CCC(CC)C(=O)O`, the Potency result in [1], in [2], in assay [3], in assay [5], in [10] and in assay [6] was “inactive” throughout. The Potency result in assay [9] was “inactive”. Further, the molecule was classed as inactive in [7] and in assay [8].
Consider `C=CC(=O)NC(C)(C)C`, for which the Potency entry in assay [1], in [2], in assay [3], in assay [4], in assay [5] and in [6] was “inactive” in each case. Also, the Potency entry in assay [9] was “inactive”. The outcome in assay [8] was inactive.
Take `O=C1CCCN1CCO`: the Potency result in assay [1], in assay [2], in [3], in assay [4], in assay [5] and in [6] was “inactive” throughout. Further, in assay [9], the Potency result is “inactive”. The outcome in assay [7] was inactive.
Regarding `O=S(=O)(O)c1cc(Cl)c(Cl)cc1Cl`, the Potency result in assay [1], in [2], in assay [3], in assay [4], in assay [5] and in assay [6] was “inactive” each time. For the same molecule, the Potency result in assay [9] was “inactive”. In addition, the result in [8] was inactive.
`CCCCOc1ccc(N)cc1`: the Potency result in assay [1], in [2], in [3], in [5], in [10] and in [6] was “inactive” in each case. For the same molecule, the Potency entry in [9] is “inactive”. The call in [7] and in assay [8] was inactive.
Turning to `O=C1c2ccccc2C(=O)C1c1ccc2ccccc2n1`, the Potency in assay [1] is 10.8 µM (active). The Potency result in assay [2], in [3], in [4], in [5], in [6] and in assay [9] was “inactive” in each case. Also, the result in assay [7] and in assay [8] was inactive.
Consider `Cc1c(N=C=O)cccc1N=C=O`, for which the Potency entry in assay [1], in [2], in assay [3], in assay [4], in assay [5] and in assay [6] was “inactive” throughout. Moreover, the Potency entry in assay [9] is “inactive”. The molecule was called inactive in assay [7] and in assay [8].
Turning to `C[C@@H](O)[C@H]1C(=O)N2C(C(=O)O)=C(S[C@@H]3CN[C@H](CNS(N)(=O)=O)C3)[C@H](C)[C@H]12`, the Potency result in [1], in assay [2], in assay [3], in [4], in assay [5] and in [6] was “inactive” throughout. In addition, the Potency result in [9] is “inactive”. The call in [7] and in [8] was inactive.
`SCCOCCOCCS`: the Potency entry in assay [1], in assay [2], in assay [3], in assay [4], in assay [5] and in assay [6] was “inactive” in each case. Moreover, the Potency result in assay [9] is “inactive”. Further, the call in assay [7] and in assay [8] was inactive.
As for `C/C(=C\C(C)CC(C)CC(C)C)C1CC(=O)OC1=O` (stereo not given), the Potency result in [1], in assay [2], in assay [3], in assay [4], in assay [5] and in [6] was “inactive” in each case. Besides, the Potency entry in assay [9] was “inactive”. Moreover, the molecule was classed as inactive in [7] and in assay [8].
With `NC(=O)c1cc[n+](CC2=C(C(=O)[O-])N3C(=O)[C@@H](NC(=O)Cc4cccs4)[C@H]3SC2)cc1`, the Potency result in [1], in assay [2], in assay [3], in assay [4], in assay [5] and in assay [9] was “inactive” throughout. In assay [8], the result was inactive.
Consider `O=C(O)c1ccccc1[N+](=O)[O-]`, for which the Potency entry in assay [1], in assay [2], in assay [3], in [4], in assay [5] and in assay [9] was “inactive” each time. Also, the result in assay [7] and in assay [8] was inactive.
In the case of `CC(=O)OCC(=O)[C@@]1(O)CC[C@H]2[C@@H]3CCC4=CC(=O)C=C[C@]4(C)[C@@]3(F)[C@@H](O)C[C@@]21C`, the Potency entry in [1], in [2], in assay [3], in assay [4], in assay [5] and in assay [6] was “inactive” throughout. In addition, in [9], the Potency entry was “inactive”. In addition, the call in assay [8] was inactive.
For `c1ccc(CCNc2nc(-c3ccccc3)cs2)cc1`, the Potency in assay [1] is 15 µM (active). Also, the Potency entry in assay [2], in assay [3], in assay [4], in [5], in assay [6] and in assay [9] was “inactive” throughout. In addition, the call in assay [7] and in assay [8] was inactive.
Take `O=[N+]([O-])c1ccc(Cl)cc1Cl`: the Potency result in assay [1], in [2], in assay [3], in [4], in [5] and in assay [6] was “inactive” in each case. Besides, the Potency entry in assay [9] is “inactive”. Moreover, the result in [7] and in assay [8] was inactive.
